# Source: paper PMC4552634, “A New Set of Chemical Starting Points with Plasmodium falciparum Transmission-Blocking Potential for Antimalarial Drug Discovery” (PLoS ONE, 2015)
# About 3,200 (25%) of roughly 13,000 compounds showed an effect of 50% or more. This is one part of the list.
# Tested on: P. falciparum stage V gametocytes
# Set-up: BacTiter-Glo ATP luminescence viability of purified stage V gametocytes in 384-well plates, per cent inhibition versus DMSO
# Details: 48 h, 5 µM; inhibitor
row,SMILES,% Inhibition [%]
1,CCN(CCS(C)(=O)=O)Cc1ccc(-c2ccc3ncnc(Nc4ccc(OCc5cccc(F)c5)c(Cl)c4)c3c2)o1 [TCMDC-138533],-31.95
2,O=C(c1cc2c(s1)-c1cccc(Cl)c1SC2)N1CCN(c2ccncc2)CC1 [TCMDC-133145],30.1
3,O=C(/C=C/c1ccccc1Cl)Nc1ccc(Br)c(OCCN2CCN(CCN3CCOCC3)CC2)c1 [TCMDC-140958],-23.86
4,O=C(Nc1ccc(Oc2ccccc2)cc1)NC1CCC(CN2CCC(c3c[nH]c4ccccc34)CC2)CC1 (centres unmarked) [TCMDC-140186],102.3
5,COc1ccc(-c2cccc(NC(=O)c3cccc(C#N)c3)c2)cc1CN1CCCN(C)CC1 [TCMDC-132621],35.38
6,N#Cc1ccc(-c2ccc(C(=O)Nc3ccc4c(c3)CCN(C3CCC3)CC4)nc2)cn1 [TCMDC-136030],49.39
7,Cn1cccc1CCNCc1ccc(-c2cccc(-c3nc4cc(F)ccc4[nH]3)c2)cc1.O=C(O)C(F)(F)F [TCMDC-132684],7.89
8,O=C(/C=C/c1cc(F)cc(C(F)(F)F)c1)N1CCC(CN2CCC(c3c[nH]c4ccccc34)CC2)CC1 [TCMDC-140385],-12.95
9,Cc1ncccc1C(=O)Nc1cccc(-c2cccc(-c3nc4ccc(C(F)(F)F)cc4[nH]3)c2)c1 [TCMDC-136860],-20.59
10,Cc1cc(O)nc(NC(=N)NOCc2ccccc2)n1 [TCMDC-131683],7.113
11,O=C(Nc1cccc([N+](=O)[O-])c1)Nc1cccc(C(F)(F)F)c1 [TCMDC-123674],-87.02
12,CCCCCN1CCC(NC(=O)c2ccc(C(=O)Nc3ccc(C(C)C)cc3)cc2)C1 (centres unmarked) [TCMDC-136744],-20.17
13,Cc1cccc2[nH]c(-c3ccc(-c4cccc(NC(=O)c5cccc(C(N)=O)c5)c4)cc3)nc12 [TCMDC-132197],5.465
14,CN1CCN(CCCNCc2ccc(Nc3nccc(Nc4ccc(Oc5ccccc5)cc4)n3)cc2)CC1 [TCMDC-138621],88.79
15,O=C(Nc1cccc(CN2CCN(Cc3cccc(O)c3)CC2)c1)c1cc2ccccc2s1 [TCMDC-134623],-8.756
16,CCc1ccc(C2CCN(CCCCNC(=O)c3ccc(NC(=O)c4ccc(Cl)cc4)cc3)CC2)c(OC)c1 [TCMDC-138377],-11.09
17,CCCc1cc(Cc2cnc(N)nc2N)cc2c1OC(C)C2C (stereo not drawn) [TCMDC-138047],3.526
18,Cn1nc(C(F)(F)F)c(-c2ccc(F)cc2)c1NC(=O)Nc1ccc(F)cc1F [TCMDC-123774],47.06
19,Cc1cccc2nc(-c3ccc(-c4ccc(CNCCCN5CCCC5=O)cc4)cc3)[nH]c12.O=C(O)C(F)(F)F [TCMDC-132763],3.748
20,COc1cc(C(=O)NC2CC(C)(C)N(C)C(C)(C)C2)ccc1-c1cc2cc(Cl)c(Cl)cc2[nH]1 [TCMDC-139227],47.65
21,CC(OC(=O)c1ccc(C(=O)NCC2CC2)cc1)C(C)(C)C (stereo not drawn) [TCMDC-138180],11.69
22,CS(=O)(=O)c1ccc(-c2cnc(N)c(-c3ccc(O)cc3)c2)cc1 [TCMDC-133348],24.96

row,SMILES,% Inhibition [%]
1,Fc1ccc2nc(-c3ccc(-c4ccc(CNCCc5cccnc5)cc4)s3)[nH]c2c1 [TCMDC-132875],-31.32
2,CC(C)(CN)c1nc(-c2ccc(Br)c(O)c2)c(-c2ccncc2)[nH]1 [TCMDC-140680],-59.77
3,CCOc1ccc(C(=O)Nc2nonc2-c2ccc(OC)c(OC)c2)cc1 [TCMDC-125402],33.5
4,O=[N+]([O-])c1ccc(C=NO)nc1 [TCMDC-131967],114.3
5,Cc1ccc(NC(=O)c2ccc(C(=O)NC3CCN(CC4CCCCC4)CC3)cc2)cc1 [TCMDC-136747],-26.65
6,Cc1ccc(C2(CN3CCC(NC(=O)c4ccn[nH]4)CC3)CCCCC2)cc1 [TCMDC-124839],64.93
7,Cc1ccc(Cn2cnc(N3CC(C)NC(C)C3)cc2=O)cc1NC(=O)Nc1ccc(-c2ccccc2)cc1 (centres unmarked) [TCMDC-133371],24.76
8,O=C(/C=C/c1ccc(Cl)c(Cl)c1)NCCCCCN1CCCN(C(=O)Nc2ccc(F)c(Cl)c2)CC1 [TCMDC-135755],-45.85
9,COc1ccc(C2CC(=O)C3=C(C2)NC(C)=C(C(=O)OC2CCCC2)C3c2ccc(O)cc2)cc1OC (centres unmarked) [TCMDC-125626],11.61
10,Cc1cc(NC(=O)CCCN2CCN(c3cccc(Cl)c3Cl)CC2)ccc1N1CCN(C(C)C)CC1 [TCMDC-136696],-18.49
11,CCN(CC)CCN(Cc1ccc(-c2ccc(C(F)(F)F)cc2)cc1)C(=O)Cn1c(CCc2ccc(F)c(F)c2F)nc(=O)c2ccccc21 [TCMDC-140952],68.69
12,O=C(Nc1ccc(OC2CCN(Cc3ccccc3)C2)c(Cl)c1)c1ccc(F)cc1 (stereo not drawn) [TCMDC-133972],8.518
13,COCn1ncc2cc(-c3cccc(NC(=O)c4csc(NC(C)=O)n4)c3)ccc21 [TCMDC-133146],24.99
14,CS(=O)(=O)c1ccc(-n2nc(C(F)(F)F)cc2-c2ccc(C=NOCC(=O)O)o2)cc1 [TCMDC-132015],-3.43
15,O=C(NC1CCC(CN2CCC(c3c[nH]c4ccccc34)CC2)CC1)c1cn(Cc2ccccc2)c2ccccc12 (stereo not drawn) [TCMDC-139888],107.9
16,c1cc(CN2CCC(CCN3CCCCC3)CC2)cc(-c2cccc(-c3nc4ccccc4[nH]3)c2)c1 [TCMDC-133920],106.4
17,N#Cc1ccc(C=CC(=O)NC2CCC(CCN3CCc4ccc(-c5cnccn5)cc4CC3)CC2)cc1 (centres unmarked) [TCMDC-140327],-34.09
18,CCn1ccc2c(N3CCCCS3(=O)=O)cc(C(=O)N[C@@H](Cc3ccccc3)[C@H](O)CNC(C)(C)c3cccc(C(F)(F)F)c3)cc21 [TCMDC-135317],87.8
19,Cc1cnc(-c2cccc(C(=O)NC3CCC(CCN4CCc5ccc(C#N)cc5CC4)CC3)c2)[nH]1 (centres unmarked) [TCMDC-139842],-56.62
20,CCCC(CC)n1ccc2c3c(N)nc(N)nc3ccc21 (centres unmarked) [TCMDC-137948],17.27
21,Clc1ccc2c(NN=Cc3ccccc3)ccnc2c1 [TCMDC-123962],-43
22,C=CCc1cc(Cc2cnc(N)nc2N)c2ccc(C)nc2c1OC [TCMDC-137891],-15.21
